High-throughput results deposited in PubChem by several laboratories.
D1 mod – D1 CRE-luciferase signal change, two-sided – cell-based, HEK293 D1, dopamine EC30, D1 allosteric modulator project, primary screen; D(1A) dopamine receptor (Homo sapiens), P21728; dopamine EC30 potentiation; actives deviate in either direction; B-score at 10 µM; 58,000 tested, 5.9% active; AID 641, 2007;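 active = luminescence count or its row- and column-corrected plate score outside the 99.7% band of the plate's sample wells, on either side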
CYP2C9 activ – human CYP2C9 activators, primary screen, biochemical, luminescence. activation factor at 5 µM. Cytochrome P450 2C9 (Homo sapiens), P11712. AID 1024, 2008. 96,000 tested, 1.4% active. recombinant CYP2C9, luciferin-H conversion; stronger effect = higher value; factor 1 = untreated enzyme, 0 = blocked;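 active = activation factor of 2 or more for CYP2C9 at a 5 µM dose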;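 note: 0 = sulfaphenazole-blocked wells and 1 = vehicle-only wells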
Target sequence (P11712 whole entry, looked up): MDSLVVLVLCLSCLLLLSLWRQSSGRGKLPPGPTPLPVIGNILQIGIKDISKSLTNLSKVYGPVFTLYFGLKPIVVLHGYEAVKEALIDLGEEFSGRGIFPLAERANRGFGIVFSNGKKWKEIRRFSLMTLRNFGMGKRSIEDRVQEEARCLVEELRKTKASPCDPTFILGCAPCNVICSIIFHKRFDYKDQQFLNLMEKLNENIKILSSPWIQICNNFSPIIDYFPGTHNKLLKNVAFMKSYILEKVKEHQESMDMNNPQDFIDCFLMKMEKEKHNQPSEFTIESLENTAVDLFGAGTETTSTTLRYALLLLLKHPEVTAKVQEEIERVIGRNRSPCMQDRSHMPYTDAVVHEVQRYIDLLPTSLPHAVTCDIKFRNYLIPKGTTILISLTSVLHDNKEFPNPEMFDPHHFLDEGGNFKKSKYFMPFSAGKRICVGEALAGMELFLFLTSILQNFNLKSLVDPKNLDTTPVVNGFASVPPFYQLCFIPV
CYP2C19 inh – blockers of cytochrome P450 2C19 activity – biochemical, luminescence, ADME assay, primary screen | inhibition, % at 5 µM | CYP2C19 Supersomes, luciferin-H EGE luminescence, 30 min | 96,000 tested, 21% active | P33261;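 active = CYP2C19 inhibition above a set limit at 5 µM in the primary screen, cut at about 50% in these data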;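 note: plate controls were negative control wells for no effect and 2.5 mM tranylcypromine positive control for full effect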
hDAT+cocaine – changed hDAT dopamine uptake under cocaine IC80, either direction, primary screen, cocaine antagonist project, cell-based, LLC-PK1 hDAT, [14C]-dopamine uptake, MLSMR; Sodium-dependent dopamine transporter (Homo sapiens), Q01959; LLC-PK1 hDAT cells, [14C]-dopamine uptake with cocaine IC80; actives deviate in either direction; B-score at 10 µM; 110,000 tested, 1.3% active; AID 449768, 2010;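 active = Z score or B-score, a plate-position-corrected score, falls beyond the plate's 99.7% confidence bounds, in either direction; inactive = both scores lie inside the 99.7% bounds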;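 note: scored against the spread of the other compound wells on the same plate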
CYP2C19 act – human CYP2C19 activators, primary screen, biochemical, luminescence. 96,000 tested, under 10 active. recombinant CYP2C19, luciferin-H EGE luminescence; stronger effect = higher value; 0 = fully inhibited enzyme, 1 = untreated enzyme. Cytochrome P450 2C19 (Homo sapiens), P33261. activation factor at 5 µM;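 active = activation factor of at least 2 at 5 µM in the primary screen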;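 note: 0 = wells with 2.5 mM tranylcypromine and 1 = vehicle-only wells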
CYP2C9 inh – blockers of cytochrome P450 2C9 activity – biochemical, luminescence, ADME assay, primary screen; P11712; CYP2C9 Supersomes, luciferin-H conversion; inhibition, % at 5 µM; 96,000 tested, 20% active; AID 777, 2007;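 active = blocking of liver enzyme CYP2C9 beyond about 50% at 5 µM, limit read from the data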
* marks the source's active call; other numbers are inactive results; . = no result given. A selection: hits, their analogues and other compounds. The true share with any hit is near 28%.

SMILES | D1 mod | CYP2C9 activ | CYP2C19 inh | hDAT+cocaine | CYP2C19 act | CYP2C9 inh
O=C(Nc1ccc2c(c1)OCO2)[C@@H]1[C@@H]2C(=O)N(C3CCCCC3)C(=O)[C@@H]2C2c3ccccc3C=CN21 (stereo not given in full) | 0.0177 | 0.9 | -8.3 | 0.413 | 1.1 | 8.2
COc1cccc(NC(=O)c2ccncc2)c1 | -0.272 | 1 | 35.8 | -0.0845 | 0.6 | 2.6
CCOc1ccc(CCNC(=O)C2CCCN(C(=O)N(C)C)C2)cc1OCC (stereo not given) | -7.9* | . | . | -0.659 | . | .
O=C(O)c1cc2sccc2s1 | 0.245 | 0.9 | 6.3 | -0.899 | 0.9 | 7.6
CN(C)S(=O)(=O)c1cccc(NC(=O)COC(=O)CCc2nc3ccccc3s2)c1 | . | 1.9 | -0.2 | 0.0177 | 1 | -88.7
COC(=O)c1sccc1NC(=O)c1cccc(OC)c1 | . | 1 | 19.6 | -0.237 | 0.8 | -1.6
CCc1c(C)sc(NC(=O)Cn2nc(C(F)(F)F)c3c2CCCC3)c1C#N | . | 0.8 | 22.0 | -0.0949 | 0.8 | 24.1
CCOc1ccccc1OCC(=O)Nc1ccc(N2CCCCC2)cc1 | -0.0532 | 2.6* | 3.5 | 1.05 | 1 | -155.8
CC1NC(=O)NC1CCCCC(=O)O (stereo not given) | . | 1 | -4.5 | 0.369 | 1 | -4.0
O=C(NC1CCCCC1)c1ccccc1NC(=O)C1CC1 | . | . | . | 0.122 | . | .
CC(OC(=O)c1ccncc1)C(=O)Nc1cccc(Cl)c1 (stereo not given) | . | 0.4 | 75.0* | -0.00332 | 0.3 | 63.1*
O=S(=O)(c1cc(Cl)ccc1Cl)N1CCN(Cc2ccc3c(c2)OCO3)CC1 | -0.803 | 1.1 | 50.0* | 0.814 | 0.5 | -15.0
CCO[C@H]1OC(C(=O)N2CCN(C)CC2)=C[C@@H](c2ccc3c(c2)OCO3)[C@@H]1CCCO | . | . | . | -0.545 | . | .
COC(=O)NCC(C)OC(=O)Nc1cccc(Cl)c1 (stereo not given) | -0.0894 | 0.6 | 59.0* | -1.31 | 0.4 | 35.4
COc1ccc(/C=N/N=C/c2ccc(OC)c(OC)c2)cc1OC | . | 1.2 | -9.8 | 0.158 | 1.1 | -18.1
COCCNS(=O)(=O)c1cccc2cccnc12 | -1.14 | 1.6 | 9.2 | -2.74* | 0.9 | -55.5
CCOc1ccccc1N1CCN(C(=O)c2cccc(-c3ccc(O)cc3)c2)CC1 | . | 0.1 | 73.6* | . | 0.3 | 86.7*
COc1cccc(C(=O)Nc2cccc(-c3nnc(-c4ccco4)o3)c2)c1 | . | 0.3 | 77.0* | -0.00935 | 0.2 | 69.5*
O=S(=O)(c1cccc2cccnc12)N1CCN(Cc2ccc3c(c2)OCO3)CC1 | 1.51 | 2.5* | 45.7 | 1.68 | 0.5 | -150.2
CCN(CC)C(=O)CSc1nnc(CNc2ccc(F)cc2)n1-c1ccccc1 | . | . | . | 0.817 | . | .
N#CCSc1nnc(C2CCCCC2)n1-c1ccccc1 | 0.0214 | 1 | 1.2 | 0.0434 | 1 | 0.4
CCOC(=O)CSc1nc(C(C)C)nc2ccccc12 | . | 0.8 | 28.1 | 0.28 | 0.7 | 25.0
O=C(Nc1cccc(C(F)(F)F)c1)c1cccnc1 | -0.703 | 1.1 | -4.0 | 0.0126 | 1 | -7.1
CCOc1cc(S(=O)(=O)NCCc2cccc(C)c2)c(OCC)cc1-n1cnnn1 | 0.0741 | 0.2 | 35.5 | 0.0913 | 0.6 | 80.4*
O=c1[nH]c(NCc2ccccc2)nc2c1CCCC2 | -1.38 | 0.7 | 5.5 | 2.28 | 0.9 | 25.7
CCOC(=O)c1cccc(NC(=O)CSc2nnnn2C)c1 | -0.0108 | 0.8 | 6.9 | 1.18 | 0.9 | 20.4
O=C(Nc1cccc(Cl)c1)c1csc(-c2ccccc2)n1 | . | 0.4 | -10.1 | . | 1.1 | 57.5*
